About 4,100 (1.2%) of roughly 330,000 compounds were called active. This is one part of a sample in which actives are shown more often than they occur. Cut-off read from the data, not from the text of the source: active = inhibition above about 50%; inactive = the rest.
Target: Sentrin-specific protease 8 (Homo sapiens) (UniProt Q96LD8)
Test: blockers of human SENP8 peptidase activity – biochemical, luminescence, primary screen (AID 2540)
Conditions: purified SENP8, Z-RLRGG-aminoluciferin cleavage, at 10 µM, hits give high values

Sequence of Sentrin-specific protease 8 (Homo sapiens) (Q96LD8 whole entry, looked up): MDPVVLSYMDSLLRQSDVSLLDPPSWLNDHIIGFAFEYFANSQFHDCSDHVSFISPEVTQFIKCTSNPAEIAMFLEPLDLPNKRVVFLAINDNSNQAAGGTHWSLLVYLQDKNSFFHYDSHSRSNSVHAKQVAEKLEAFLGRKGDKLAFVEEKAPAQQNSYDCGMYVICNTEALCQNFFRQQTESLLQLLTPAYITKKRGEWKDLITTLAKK

| Compound | inhibition |
| --- | --- |
| c1ccc(-c2noc(-c3cccs3)n2)nc1 | 88.9% (active) |
| Cc1[nH]n(C(N)=S)c(=O)c1N=Nc1ccc(Cl)cc1Cl | 95.6% (active) |
| CCN(CC)S(=O)(=O)c1ccc(-c2cn3ccc(C)cc3n2)cc1 | -1.4% (inactive) |
| CCOc1ccccc1NC(=O)Cn1nnc(C(=O)NCc2cccs2)c1N | 19.3% (inactive) |
| CC(CCc1ccc(O)cc1)NCc1ccc(Cl)cc1Cl (centres undefined) | -5.92% (inactive) |
| Cc1ccc(/C(N)=N/OC(=O)COc2ccc(Cl)c(C)c2)cc1 | -7.2% (inactive) |
| N#Cc1ccc(OCC(=O)NC(=O)NC2CCS(=O)(=O)C2)cc1 (centres undefined) | 0.761% (inactive) |
| COc1ccc(-n2ncc3c(SCC(=O)NNC(C)=O)ncnc32)cc1 | 53.4% (active) |
| CC(=NCc1ccco1)c1c(C(F)(F)F)[nH]n(-c2nc3ccccc3s2)c1=O | 94.7% (active) |
| CN(C)c1ccc(/C=C/C(=O)c2ccc(O)cc2)cc1[N+](=O)[O-] | -28.3% (inactive) |
| CCC(C)(C)c1ccc(Oc2ccc(NC(=O)COC(=O)C3=COCCO3)cc2)cc1 | -2.31% (inactive) |
| CC1CCC2(CC1)NC(=O)N(CC(=O)c1cccn1C)C2=O (centres undefined) | -3.15% (inactive) |
| CN1CC(c2ccccc2)C2(COc3ccccc3C2=O)C12C(=O)Nc1ccccc12 (centres undefined) | 0.36% (inactive) |
| Cc1ccc(S(=O)(=O)N2CCCCC2)cc1NC(=O)c1cccnc1 | -12.3% (inactive) |
| CC1(C)Cc2ccccc2-c2nnc(-c3cccc(O)c3)n21 | -5.27% (inactive) |
| Cc1cc(C(=O)N/N=C/c2ccc(N3CCOCC3)cc2)c(C)o1 | 84.5% (active) |
| O=C1c2ccccc2C(=O)N1CCC#Cc1ccc2cc(C3(O)CCCCC3)oc(=O)c2c1 | -2.91% (inactive) |
| CC(OC(=O)CCCOc1ccccc1)C(=O)Nc1ccc(Cl)cn1 (centres undefined) | -14.4% (inactive) |
| Clc1ccc(-n2nnnc2CN2CCCCC2)cc1Cl | -12% (inactive) |
| CCOC(=O)c1cnc2[nH]c3ccccc3n2c1=O | 78.1% (active) |
| O=C(Oc1ccc(-c2nc(-c3ccccn3)no2)cc1)c1ccccc1 | 97.3% (active) |
| CC(=O)c1ccc(S(=O)(=O)NC2CC(=O)N(c3ccc4c(c3)OCCO4)C2)cc1 (centres undefined) | -4.2% (inactive) |

| Compound | inhibition |
| --- | --- |
| CC(C)Sc1ncnc2c1cnn2-c1ccccc1 | 38.9% (inactive) |
| CC(C)(C)c1cc(C(=O)N/N=C/c2ccc([N+](=O)[O-])s2)n[nH]1 | 20.8% (inactive) |
| CC(C)N(C(=O)Cn1c(SCC(=O)N2CCN(c3ccccc3)CC2)nc2ccccc21)C(C)C | 3.06% (inactive) |
| O=S(=O)(Nc1ccc2nc(N3CCOCC3)sc2c1)c1ccccc1 | 9% (inactive) |
| CC(Sc1nnc(-c2cccs2)n1C1CC1)C(=O)NCC1CCCO1 (centres undefined) | -0.203% (inactive) |
| CCN(CC)C(=O)CC1(c2ccccc2OC)CCOC(C(C)C)C1 (centres undefined) | -10.8% (inactive) |
| CS(=O)(=O)n1nc(-c2ccco2)nc1N | 0.284% (inactive) |
| CC(C)C(=O)Nc1nnc(SCC(=O)N2C(C)CCCC2C)s1 (centres undefined) | -3.68% (inactive) |
| CCN(c1ccccc1)S(=O)(=O)c1cc2c(cc1C)n(C)c(=O)c(=O)n2C | -13.5% (inactive) |
| COc1ccc(NC(=O)C2CCCN(S(=O)(=O)c3cccc4cccnc34)C2)cc1 (centres undefined) | 6% (inactive) |
| O=C(NN1C(=O)C2C3C=CC(O3)C2C1=O)c1ccccc1 (centres undefined) | -0.512% (inactive) |
| O=C(NCc1cccnc1)c1cccc(-c2cc3ccccc3oc2=O)c1 | -8.55% (inactive) |
| Cn1c(CCN2CCCCCC2)nc2cc(NC(=O)Nc3ccccc3)ccc21 | 1.11% (inactive) |
| Cc1nc(-c2ccc([N+](=O)[O-])cc2)c(-c2ccccc2)o1 | -11% (inactive) |
| Cc1nc(C(=O)N2CCCC(C(=O)c3ccc(Cl)cc3)C2)cs1 (centres undefined) | -2.8% (inactive) |
| CCC(=O)c1ccc(OCC(=O)OCC(=O)NC2CCCCCC2)cc1 | -0.587% (inactive) |
| C[C@H](NC(=O)c1ccccc1Cl)C(=O)OCC(=O)N1CCN(c2ccccc2)CC1 | 2.29% (inactive) |
| CN(C(=O)c1cc2c(=O)n3ccccc3nc2s1)C1CCCCC1 | -2.55% (inactive) |
| CN=C(NC#N)NCCSCc1nc[nH]c1C | -4.47% (inactive) |
| COC(C/C=C/C(=O)[C@@H](C)OCc1ccccc1)OC | -1.1% (inactive) |
| Cc1nc2nc(CSc3nc4ccccc4s3)cc(=O)n2[nH]1 | -14.3% (inactive) |
| Cc1ccc(Nc2ncnc3c2cnn3C)c(C)c1 | 0.699% (inactive) |

| Compound | inhibition |
| --- | --- |
| O=C1CC(c2ccccc2)=NN1c1ccc([N+](=O)[O-])cc1 | 81.8% (active) |
| Cc1ccccc1N/N=C/c1ccc(N2CCOCC2)cc1 | -7.47% (inactive) |
| COc1ccc(C(=O)/C=C/Nc2ccccn2)cc1 | 95.5% (active) |
| CC1(C)CC(=O)C(C2c3ccccc3S(=O)(=O)c3ccccc32)C(=O)C1 | -0.512% (inactive) |
| O=C(Nc1ccccc1)c1ccc2c(c1)OCO2 | 66.7% (active) |
| O=C(/C=C/c1ccco1)Nc1ccc(Oc2ccccc2)cc1 | 58.9% (active) |
| O=C(Nc1ccc(N2CCOCC2)cc1)c1ccc2c(c1)OCO2 | 12.3% (inactive) |
| CN1C(=O)CC(c2ccccc2)C1=O (centres undefined) | 1.07% (inactive) |
| COc1ccccc1NC(=O)COC(=O)CNC(=O)C1CCCCC1 | 8.04% (inactive) |
| O=[N+]([O-])c1ccc2oc(-c3cccc(O)c3)nc2c1 | 84.7% (active) |
| COc1ccccc1N1CC(O)=C(c2nc3ccccc3s2)C1=N | -8.72% (inactive) |
| CCCc1ccc(OCCNC(=O)c2ccco2)cc1 | 2.92% (inactive) |
| CC(NC(=O)Nc1cccc([N+](=O)[O-])c1)c1ccc2c(c1)OCO2 (centres undefined) | -0.051% (inactive) |
| COc1ccccc1CNC(=O)[C@@H]1CCCN1C(=O)[C@@H]1Cc2ccccc2CN1C(=O)OC(C)(C)C | -1.1% (inactive) |
| CCOc1ccccc1C1CC(c2ccc(Cl)cc2)Nc2nc(N)nn21 (centres undefined) | 0.924% (inactive) |
| CCc1ccc2oc(-c3ccc(N)cc3)nc2c1 | 89.6% (active) |
| COc1ccc(CNC(=O)COc2ccccc2C(=O)c2cnn(-c3ccccc3)c2)cc1OC | 55.6% (active) |
| c1ccc(CCc2nc(-c3ccncc3)no2)cc1 | -9.99% (inactive) |
| Cc1cccc(NS(=O)(=O)c2ccc(C)c(C(=O)NCC(c3ccccc3)N(C)C)c2)c1 (centres undefined) | 8.98% (inactive) |
| COc1ccc(S(=O)(=O)Nc2ccc(F)cc2)c(C)c1C | 3.56% (inactive) |

Reference: PubChem BioAssay AID2540 (Sanford-Burnham Center for Chemical Genomics, 2010)
